# Source: PubChem BioAssay (Tox21)
# Records with an inconclusive call do not appear. Active and inactive are the calls of the source. Unless noted, calls come from the whole dose curve.
# Target: Estrogen receptor (Homo sapiens) (UniProt P03372)
# Test: qHTS assay to identify small molecule antagonists of the estrogen receptor alpha (ER-alpha) signaling pathway (AID 743069; active = well fitted curve in the direction sought with a large enough effect in the signal ratio in the repeat runs, not every such curve was filed as active; the % refers to the signal ratio)
# Conditions: HEK293 ER-alpha-UAS-bla, beta-lactamase ratio, antagonist mode; series mostly up to 69.4 µM; activity, negative = inhibition: at the top concentration
# How it was run: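 HEK293 cells stably carrying an ER-alpha-UAS-bla beta-lactamase reporter were pre-cultured overnight in 2% charcoal-stripped FBS medium. Test compounds in DMSO were added together with 17beta-estradiol for 18 hr at 37C. Read-out was fluorescence after 2 hr with LiveBLAzer B/G FRET substrate at room temperature.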
# % is set by controls: 0 for no effect and ±100 for the full control effect.
# Sequence of Estrogen receptor (Homo sapiens) (P03372 whole entry, looked up): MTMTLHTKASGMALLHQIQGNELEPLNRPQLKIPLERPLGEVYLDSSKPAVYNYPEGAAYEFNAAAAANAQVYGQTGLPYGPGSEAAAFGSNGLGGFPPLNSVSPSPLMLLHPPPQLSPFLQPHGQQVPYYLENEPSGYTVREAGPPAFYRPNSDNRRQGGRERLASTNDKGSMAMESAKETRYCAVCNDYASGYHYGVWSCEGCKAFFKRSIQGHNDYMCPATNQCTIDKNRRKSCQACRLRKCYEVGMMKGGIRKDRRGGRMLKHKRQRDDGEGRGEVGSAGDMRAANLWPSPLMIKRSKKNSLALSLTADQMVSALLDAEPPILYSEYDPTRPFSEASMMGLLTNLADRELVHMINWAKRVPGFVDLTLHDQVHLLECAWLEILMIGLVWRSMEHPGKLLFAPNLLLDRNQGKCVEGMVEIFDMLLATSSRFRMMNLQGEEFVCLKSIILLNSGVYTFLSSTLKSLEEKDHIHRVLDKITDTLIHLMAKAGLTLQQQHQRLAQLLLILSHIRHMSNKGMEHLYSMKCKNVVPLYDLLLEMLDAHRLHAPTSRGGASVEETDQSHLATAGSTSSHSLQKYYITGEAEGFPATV
row,SMILES,"activity, negative = inhibition"
1,Cc1ccc(-c2ncc(Cl)cc2-c2ccc(S(C)(=O)=O)cc2)cn1,16.7% (inactive)
2,CO[C@@]1(NC(=O)CSC[C@@H](N)C(=O)O)C(=O)N2C(C(=O)O)=C(CSc3nnnn3C)CS[C@@H]21,2.88% (inactive)
3,CCCCN1C=CN(C)C1,-6.4% [at 32.6 µM] (inactive)
4,CN(C)CCCN(C)CCCN(C)C,-10.6% (inactive)
5,CCCCS(=O)(=O)N[C@@H](Cc1ccc(OCCCCC2CCNCC2)cc1)C(=O)O,-22.1% (inactive)
6,O=C(O)CNC(=O)c1ccc(CO)o1,-26.4% (inactive)
7,C=CCOCC(O)CO (stereo not drawn),17.2% (inactive)
8,CC(C)(CCC(=O)O)C(=O)O,7.7% [at 79.1 µM] (inactive)
9,CC(=O)c1ccccc1[N+](=O)[O-],7.85% (inactive)
10,CC(C)COC(=O)c1ccc(N)cc1,11.5% (inactive)
11,CCCCCCCCCC[N+](C)(C)[O-],25.2% (inactive)
12,c1ccc(Cc2ccccc2)cc1,-10.3% (inactive)
13,CC1=NS(=O)(=O)c2cc(Cl)ccc2N1,-8.08% (inactive)
14,Cc1cccc(C)c1NC(=O)CC12CCCN1CCC2,11.9% (inactive)

# Tested on: not listed separately
# Test: qHTS assay to identify small molecule antagonists of the estrogen receptor alpha (ER-alpha) signaling pathway - cell viability counter screen (AID 743074); note: nearly all actives have a fitted effect of over 45% in size
# Conditions: ERalpha-bla HEK293 viability, CellTiter-Glo luminescence, 18 h; series mostly up to 69.4 µM; activity, negative = cytotoxicity: at the top concentration
SMILES,"activity, negative = cytotoxicity",Potency
Cc1ccc(-c2ncc(Cl)cc2-c2ccc(S(C)(=O)=O)cc2)cn1,-10.2% (inactive),–
CO[C@@]1(NC(=O)CSC[C@@H](N)C(=O)O)C(=O)N2C(C(=O)O)=C(CSc3nnnn3C)CS[C@@H]21,-7.04% (inactive),–
CCCc1nn(C)c2c(=O)[nH]c(-c3cc(S(=O)(=O)N4CCN(C)CC4)ccc3OCC)nc12,7.97% (inactive),–
CCCCN1C=CN(C)C1,9.3% [at 32.6 µM] (inactive),–
CC(C)[C@H]1CC[C@@H](C)CC1=O,18.2% (inactive),–
CCN1CCOCC1,18.3% (inactive),–
COc1cccc(OC)c1C(=O)N[C@@H]1C(=O)N2[C@@H]1SC(C)(C)[C@@H]2C(=O)O,-9.35% (inactive),–
COc1ccccc1OCC1CNC(=O)O1 (stereo not drawn),-12.9% (inactive),–
CCCCOCCOC(=O)CCCCCCCCC(=O)OCCOCCCC,10.9% (inactive),–
COc1ccnc(CS(=O)c2nc3cc(OC(F)F)ccc3[nH]2)c1OC (stereo not drawn),–,inactive
NCCCC[C@H](N[C@@H](CCc1ccccc1)C(=O)O)C(=O)N1CCC[C@H]1C(=O)O,10.9% [at 32.6 µM] (inactive),–
CC[N+](C)(CC)CCOC(=O)C1c2ccccc2Oc2ccccc21,20.1% (inactive),–
C[C@H]1[C@H](NC(=O)/C(=N/OC(C)(C)C(=O)O)c2csc(N)n2)C(=O)N1S(=O)(=O)O (stereo in doubt),13.1% [at 32.6 µM] (inactive),–
CCOCC(C)O (stereo not drawn),-13.3% (inactive),–
CN(C)CCCN(C)CCCN(C)C,-5.38% (inactive),–
O=C(O)CNC(=O)c1ccc(CO)o1,8.82% (inactive),–

SMILES,"activity, negative = cytotoxicity",Potency
C=CCOCC(O)CO (stereo not drawn),-7.96% (inactive),–
CC(C)(CCC(=O)O)C(=O)O,-21% [at 79.1 µM] (inactive),–
OCCc1ccccn1,5.6% (inactive),–
CC1(C)[C@@H]2CC[C@@]1(C)[C@H](O)C2,18.9% (inactive),–
CCCCc1nc(Cl)c(CO)n1Cc1ccc(-c2ccccc2-c2nn[nH]n2)cc1,-3.09% (inactive),–
CC(=O)c1ccccc1[N+](=O)[O-],18.2% (inactive),–
CC(C)COC(=O)c1ccc(N)cc1,14.8% (inactive),–
O=S(=O)(O)c1cccc2ccccc12,5.16% (inactive),–
C1CCC2(CCCCO2)OC1,8.32% (inactive),–
Cc1ccnc(NS(=O)(=O)c2ccc(N)cc2)n1,2.7% [at 32.6 µM] (inactive),–
CCCCCCCCCC[N+](C)(C)[O-],2.87% (inactive),–
c1ccc(Cc2ccccc2)cc1,24% (inactive),–
Cc1ccc(C(=O)c2ccc(CC(=O)O)n2C)cc1,23.3% [at 32.6 µM] (inactive),–
Cc1cccc(C)c1NC(=O)CC12CCCN1CCC2,2.87% (inactive),–
Nc1ccccn1,-8.98% (inactive),–
CCCCCCCCCCCCSC,-5.41% (inactive),–

# Target: Estrogen receptor (Homo sapiens) (UniProt P03372)
# Test: qHTS assay to identify small molecule agonists of the estrogen receptor alpha (ER-alpha) signaling pathway (AID 743075); note: potency is the fitted concentration of half-maximal effect
# Conditions: HEK293 ER-alpha-UAS-bla, beta-lactamase FRET ratio, 18 h; series mostly up to 70.1 µM; activation: at the top concentration
SMILES,activation,Potency
Cc1ccc(-c2ncc(Cl)cc2-c2ccc(S(C)(=O)=O)cc2)cn1,-1.18% (inactive),–
CO[C@@]1(NC(=O)CSC[C@@H](N)C(=O)O)C(=O)N2C(C(=O)O)=C(CSc3nnnn3C)CS[C@@H]21,-1.71% (inactive),–
CCCCN1C=CN(C)C1,-0.57% [at 32.9 µM] (inactive),–
COc1ccnc(CS(=O)c2nc3cc(OC(F)F)ccc3[nH]2)c1OC (stereo not drawn),–,inactive
CCOCC(C)O (stereo not drawn),-1.37% (inactive),–
CN(C)CCCN(C)CCCN(C)C,2.53% (inactive),–
CCCCS(=O)(=O)N[C@@H](Cc1ccc(OCCCCC2CCNCC2)cc1)C(=O)O,-2.09% (inactive),–
O=C(O)CNC(=O)c1ccc(CO)o1,2.69% (inactive),–
C=CCOCC(O)CO (stereo not drawn),2.66% (inactive),–
CC(C)(CCC(=O)O)C(=O)O,-0.821% [at 79.1 µM] (inactive),–
CC(=O)c1ccccc1[N+](=O)[O-],-1.75% (inactive),–
CC(C)COC(=O)c1ccc(N)cc1,–,26.8 µM [activator] (active)
C1CCC2(CCCCO2)OC1,-0.872% (inactive),–
Cc1ccnc(NS(=O)(=O)c2ccc(N)cc2)n1,0.122% [at 32.9 µM] (inactive),–
CCCCCCCCCC[N+](C)(C)[O-],0.702% (inactive),–
c1ccc(Cc2ccccc2)cc1,3.01% (inactive),–
CC1=NS(=O)(=O)c2cc(Cl)ccc2N1,1.82% (inactive),–
Cc1ccc(C(=O)c2ccc(CC(=O)O)n2C)cc1,-6.15% [at 32.9 µM] (inactive),–
Cc1cccc(C)c1NC(=O)CC12CCCN1CCC2,5.57% (inactive),–

# Target: Estrogen receptor (Homo sapiens) (UniProt P03372)
# Test: qHTS assay to identify small molecule agonists of the estrogen receptor alpha (ER-alpha) signaling pathway using the BG1 cell line (AID 743079; active = well fitted activation curve with a large enough effect in the repeat runs; note: nearly all actives have a fitted effect of over 20% in size; note: potency is the fitted concentration of half-maximal effect)
# Conditions: BG1Luc4E2 cells, ERE-luciferase agonist, 22 h; series mostly up to 70.3 µM; activation: at the top concentration
SMILES,activation,Potency
Cc1ccc(-c2ncc(Cl)cc2-c2ccc(S(C)(=O)=O)cc2)cn1,1.16% (inactive),–
CO[C@@]1(NC(=O)CSC[C@@H](N)C(=O)O)C(=O)N2C(C(=O)O)=C(CSc3nnnn3C)CS[C@@H]21,-0.262% (inactive),–
CCCCN1C=CN(C)C1,1.06% [at 32.5 µM] (inactive),–
COc1ccnc(CS(=O)c2nc3cc(OC(F)F)ccc3[nH]2)c1OC (stereo not drawn),–,inactive
CCOCC(C)O (stereo not drawn),2.53% (inactive),–
CCCCS(=O)(=O)N[C@@H](Cc1ccc(OCCCCC2CCNCC2)cc1)C(=O)O,-1.73% (inactive),–
O=C(O)CNC(=O)c1ccc(CO)o1,8.64% (inactive),–
C=CCOCC(O)CO (stereo not drawn),-2.91% (inactive),–
CC(C)(CCC(=O)O)C(=O)O,1.68% [at 95 µM] (inactive),–
CC(=O)c1ccccc1[N+](=O)[O-],5.2% (inactive),–
CC(C)COC(=O)c1ccc(N)cc1,–,26.6 µM (active)
C1CCC2(CCCCO2)OC1,8.46% (inactive),–
Cc1ccnc(NS(=O)(=O)c2ccc(N)cc2)n1,-12.3% [at 32.5 µM] (inactive),–
CCCCCCCCCC[N+](C)(C)[O-],4.14% (inactive),–
c1ccc(Cc2ccccc2)cc1,11.4% (inactive),–
CC1=NS(=O)(=O)c2cc(Cl)ccc2N1,-15.8% (inactive),–
Cc1ccc(C(=O)c2ccc(CC(=O)O)n2C)cc1,-8.03% [at 32.5 µM] (inactive),–
Cc1cccc(C)c1NC(=O)CC12CCCN1CCC2,1.89% (inactive),–
